PubChem BioAssay (EPA / NIEHS)
Activity calls are given as the source filed them. Rule for the calls: active = hit-call score of the fitted dose curve at least 0.9, where 1 is the maximum; inactive = score below 0.9.

Tests used:
Details in all cases: mRNA level, 48 h; actives raise or lower the signal
[1] = read-out: Lipoprotein lipase (LPL), LPL (gene 4023); test: LTEA_HepaRG_LPL: Life Technologies and Expression Analysis (LTEA) Assay for Lipoprotein lipase (LPL) using HepaRG (AID 2283515)
How it was run: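 Differentiated HepaRG cells, plated 48 h, then exposed 48 h in serum-free induction medium to 8 concentrations (top 100 uM, half-log steps) in 0.5% DMSO, duplicate. LPL mRNA measured by qRT-PCR, normalized to ACTB, GAPDH and POLR2A.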

[2] = read-out: MicroRNA 122 (MIR122), gene 406906; test: LTEA_HepaRG_MIR122: Life Technologies and Expression Analysis (LTEA) Assay for MicroRNA 122 (MIR122) using HepaRG (AID 2283516); note: the transcript read is the microRNA miR-122
How it was run: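 Differentiated human HepaRG cells in serum-free induction medium exposed 48 h to 8 half-log concentrations from 100 uM in 0.5% DMSO, duplicate. MIR122 quantified by Fluidigm TaqMan qRT-PCR, normalised to ACTB, GAPDH, POLR2A; fold change fitted bidirectionally versus DMSO.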

[3] = read-out: matrix metalloproteinase-10 (MMP10), MMP10 (gene 4319); test: LTEA_HepaRG_MMP10: Life Technologies and Expression Analysis (LTEA) Assay for matrix metalloproteinase-10 (MMP10) using HepaRG (AID 2283517)
How it was run: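 Differentiated HepaRG cells in serum-free induction medium exposed 48 h in duplicate to 8-point half-log series up to 100 uM in 0.5% DMSO. mRNA quantified by qRT-PCR, normalised to ACTB, GAPDH, POLR2A; bidirectional fit versus DMSO.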

MYC, MYC (gene 4609) = test: LTEA_HepaRG_MYC: Life Technologies and Expression Analysis (LTEA) Assay for MYC using HepaRG (AID 2283518)
How it was run: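 Expression changes were scored by TaqMan qRT-PCR with ACTB, GAPDH and POLR2A normalization. Cultures in serum-free induction medium received duplicate 8-point concentration series, highest 100 uM, for 48 h; DMSO (0.5%) served as baseline.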

[4] = read-out: matrix metalloproteinase-3 (MMP3), MMP3 (gene 4314); test: LTEA_HepaRG_MMP3: Life Technologies and Expression Analysis (LTEA) Assay for matrix metalloproteinase-3 (MMP3) using HepaRG (AID 2283519)
How it was run: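 HepaRG cells (~100,000/well) in serum-free induction medium were dosed in duplicate for 48 h with an 8-point half-log series from 100 uM, 0.5% DMSO. MMP3 mRNA was quantified by Fluidigm TaqMan qRT-PCR, normalized to three housekeeping genes.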

[5] = read-out: Paternally Expressed 10 (PEG10), PEG10 (gene 23089); test: LTEA_HepaRG_PEG10: Life Technologies and Expression Analysis (LTEA) Assay for Paternally Expressed 10 (PEG10) using HepaRG (AID 2283520)
How it was run: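 Differentiated HepaRG cells exposed 48 h in serum-free induction medium to eight half-log concentrations topping at 100 uM, 0.5% DMSO, in duplicate. PEG10 mRNA quantified by TaqMan qRT-PCR, normalized to ACTB, GAPDH and POLR2A; bidirectional fit versus DMSO.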

[6] = read-out: Protein phosphatase 2A (PPP2R4), PTPA (gene 5524); test: LTEA_HepaRG_PPP2R4: Life Technologies and Expression Analysis (LTEA) Assay for Protein phosphatase 2A (PPP2R4) using HepaRG (AID 2283522)
How it was run: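 Differentiated human HepaRG cells in serum-free induction medium were exposed 48 h to 8 concentrations (top 100 µM, half-log steps, duplicate) in 0.5% DMSO. PPP2R4 mRNA was measured by TaqMan qRT-PCR, normalised to ACTB, GAPDH and POLR2A, and fitted bidirectionally versus DMSO.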

[7] = read-out: solute carrier (SLC22A1), SLC22A1 (gene 6580); test: LTEA_HepaRG_SLC22A1: Life Technologies and Expression Analysis (LTEA) Assay for solute carrier (SLC22A1) using HepaRG (AID 2283524)
How it was run: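 Differentiated human HepaRG cells in serum-free induction medium, exposed 48 h in duplicate to 8-point half-log series from 100 µM top in 0.5% DMSO. SLC22A1 mRNA by TaqMan qRT-PCR normalized to ACTB, GAPDH, POLR2A; bidirectional fit versus DMSO.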

[8] = read-out: Nuclear factor NF-kappa-B p105 subunit (Homo sapiens) (UniProt P19838); test: LTEA_HepaRG_NFKB1: Life Technologies and Expression Analysis (LTEA) Assay for Nuclear Factor Kappa B Subunit 1 (NFKB1) using HepaRG (AID 2283521);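 note: TaqMan qRT-PCR transcript normalised to ACTB GAPDH and POLR2A housekeeping genes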
How it was run: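 HepaRG, 48 h exposure; 8-pt half-log series from 100 uM in 0.5% DMSO; duplicates. Readout: NFKB1 mRNA by qRT-PCR (Fluidigm arrays), housekeeping-normalized. Gain/loss fit vs DMSO baseline.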

[9] = read-out: Phosphatase and tensin (PTEN), PTEN (gene 5728); test: LTEA_HepaRG_PTEN: Life Technologies and Expression Analysis (LTEA) Assay for Phosphatase and tensin (PTEN) using HepaRG (AID 2283523)
How it was run: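 HepaRG cells, 48 h after plating, exposed in duplicate for 48 h in serum-free induction medium to 8 half-log concentrations up to 100 uM (0.5% DMSO). PTEN mRNA by qRT-PCR, normalized to ACTB, GAPDH, POLR2A; bidirectional fit versus DMSO.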

Measured: AC50

Nuclear factor NF-kappa-B p105 subunit (Homo sapiens), sequence (P19838 whole entry, looked up): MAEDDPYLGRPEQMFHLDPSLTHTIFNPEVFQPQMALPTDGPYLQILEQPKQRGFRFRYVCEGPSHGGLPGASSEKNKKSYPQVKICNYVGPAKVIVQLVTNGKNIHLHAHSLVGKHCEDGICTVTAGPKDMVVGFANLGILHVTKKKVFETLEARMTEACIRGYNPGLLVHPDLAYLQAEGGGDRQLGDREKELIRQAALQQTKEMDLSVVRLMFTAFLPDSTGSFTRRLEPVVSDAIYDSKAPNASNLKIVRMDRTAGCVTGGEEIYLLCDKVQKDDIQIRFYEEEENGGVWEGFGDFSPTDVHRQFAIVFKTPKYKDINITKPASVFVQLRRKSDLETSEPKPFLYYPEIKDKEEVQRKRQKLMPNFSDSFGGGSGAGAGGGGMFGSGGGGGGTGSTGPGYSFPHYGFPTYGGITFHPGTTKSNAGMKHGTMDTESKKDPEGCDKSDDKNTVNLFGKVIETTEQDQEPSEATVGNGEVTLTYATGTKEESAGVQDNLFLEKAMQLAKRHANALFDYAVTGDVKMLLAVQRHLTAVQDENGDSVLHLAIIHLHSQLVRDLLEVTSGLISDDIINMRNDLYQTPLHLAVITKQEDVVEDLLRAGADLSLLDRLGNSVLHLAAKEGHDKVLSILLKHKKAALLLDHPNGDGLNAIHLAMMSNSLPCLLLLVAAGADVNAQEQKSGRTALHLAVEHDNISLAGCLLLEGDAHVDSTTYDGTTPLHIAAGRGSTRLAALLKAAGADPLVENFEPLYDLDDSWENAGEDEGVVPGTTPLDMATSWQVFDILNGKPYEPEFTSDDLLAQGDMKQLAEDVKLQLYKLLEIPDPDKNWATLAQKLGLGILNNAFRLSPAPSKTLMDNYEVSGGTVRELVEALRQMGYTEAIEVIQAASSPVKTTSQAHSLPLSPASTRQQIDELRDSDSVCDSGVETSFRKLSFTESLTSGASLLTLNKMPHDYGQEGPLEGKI

ClC1=C(Cl)[C@]2(Cl)[C@@H]3[C@@H](Cl)[C@H]4O[C@H]4[C@@H]3C1(Cl)C2(Cl)Cl
active: [7] 50 µM
inactive: [1] | [2] | [3] | MYC, MYC (gene 4609) | [4] | [5] | [6]

CCC(C)(CC)c1cc(NC(=O)c2c(OC)cccc2OC)on1
inactive: [1] | [2] | [3] | [4] | [8] | [6]
active: MYC, MYC (gene 4609) 25.7 µM | [5] 14.2 µM | [7] 34.6 µM

O=C(NC(=O)c1cc(F)c(F)cc1Cl)Nc1cc(F)ccc1N1CCC(C(=O)O)CC1
active: [5] 25 µM
inactive: [1] | [2] | [3] | MYC, MYC (gene 4609) | [4] | [6] | [7]

O=C(NC(=O)c1c(F)cccc1F)Nc1cc(Cl)c(OC(F)(F)C(F)F)c(Cl)c1
inactive: [1] | [2] | [3] | MYC, MYC (gene 4609) | [4] | [5] | [6] | [7]

C[C@]12CCC(=O)C=C1CC[C@@H]1[C@@H]2CC[C@]2(C)C(=O)CC[C@@H]12
inactive: [1] | [2] | [3] | MYC, MYC (gene 4609) | [6] | [7]
active: [4] 8.39 µM | [5] 6.54 µM

CN(C)CCO
inactive: [1] | [2] | [3] | MYC, MYC (gene 4609) | [4] | [5] | [6] | [7]

Clc1ccc(C(c2ccccc2Cl)C(Cl)(Cl)Cl)cc1 (configuration not stated)
active: [1] 89.7 µM
inactive: [2] | [3] | MYC, MYC (gene 4609) | [4] | [6] | [9] | [7]

NS(=O)(=O)C(F)(F)C(F)(F)C(F)(F)C(F)(F)C(F)(F)C(F)(F)C(F)(F)C(F)(F)F
active: [1] 70.8 µM | [2] 12.4 µM | [3] 33.9 µM | MYC, MYC (gene 4609) 26.8 µM | [4] 50 µM | [5] 5.02 µM | [6] 24.4 µM | [7] 9.51 µM

CCCCCCCCOC(=O)c1ccccc1C(=O)OCCCCCCCC
inactive: [1] | [2] | [3] | MYC, MYC (gene 4609) | [4] | [5] | [6] | [7]

CCOCCOC(C)=O
inactive: [1] | [2] | [3] | MYC, MYC (gene 4609) | [4] | [5] | [6] | [7]

CCOP(=S)(OCC)SCSC(C)(C)C
inactive: [1] | [2] | [3] | MYC, MYC (gene 4609) | [4] | [6] | [7]
active: [5] 50 µM

Clc1ccc(Cl)cc1
inactive: [1] | [2] | [3] | MYC, MYC (gene 4609) | [4] | [5] | [6] | [7]

O=S(=O)(O)C(F)(F)C(F)(F)C(F)(F)C(F)(F)F
inactive: [1] | [2] | [3] | MYC, MYC (gene 4609) | [4] | [5] | [6] | [7]

CCNc1nc(NC(C)C)nc(SC)n1
inactive: [1] | [2] | [3] | MYC, MYC (gene 4609) | [4] | [6]
active: [5] 12.4 µM | [7] 37.3 µM

CCCCCCOC(=O)c1ccccc1C(=O)OCCCCCC
inactive: [1] | [2] | [3] | MYC, MYC (gene 4609) | [4] | [5] | [6]
active: [7] 0.0876 µM

CC#Cc1cc(C)nc(Nc2ccccc2)n1
inactive: [3] | [6] | [9]
active: [1] 3.75 µM | [2] 21.7 µM | MYC, MYC (gene 4609) 28.4 µM | [5] 13.1 µM | [7] 26.4 µM

CCCN(CCC)N=O
inactive: [1] | [2] | [3] | MYC, MYC (gene 4609) | [4] | [5] | [6] | [7]

CN(C)c1nc(=O)n(C2CCCCC2)c(=O)n1C
inactive: [1] | [2] | [3] | MYC, MYC (gene 4609) | [4] | [5] | [6] | [7]

CCC(C)c1cc([N+](=O)[O-])cc([N+](=O)[O-])c1O (configuration not stated)
active: [1] 0.758 µM | [2] 2.73 µM | [3] 3.93 µM | MYC, MYC (gene 4609) 9.27 µM | [4] 2.23 µM | [5] 1.26 µM | [6] 1.25 µM | [7] 1.74 µM

Nn1cnnc1
inactive: [1] | [2] | [3] | MYC, MYC (gene 4609) | [4] | [5] | [6] | [7]

Cc1cccc([N+](=O)[O-])c1
inactive: [1] | [2] | [3] | MYC, MYC (gene 4609) | [4] | [5] | [6] | [7]

Cc1cc(O)ccc1Cl
inactive: [1] | [2] | [3] | MYC, MYC (gene 4609) | [4] | [5] | [6] | [7]

C=CC(N)=O
inactive: [1] | [2] | [3] | MYC, MYC (gene 4609) | [4] | [5] | [6] | [7]

ClC1=C(Cl)[C@]2(Cl)[C@@H]3[C@@H]4C[C@@H]([C@H]5O[C@@H]45)[C@@H]3[C@@]1(Cl)C2(Cl)Cl
active: MYC, MYC (gene 4609) 9.92 µM | [7] 50 µM
inactive: [1] | [2] | [3] | [4] | [5] | [6]

CC(c1ccc(O)cc1)(c1ccc(O)cc1)c1ccc(O)cc1
inactive: [4]
active: [1] 68.6 µM | [2] 77.9 µM | [3] 50 µM | MYC, MYC (gene 4609) 94.2 µM | [6] 69.7 µM | [9] 74.3 µM | [7] 41.4 µM

Cc1ccccc1CO[C@@H]1C[C@@]2(C(C)C)CC[C@]1(C)O2
inactive: [1] | [2] | [3] | MYC, MYC (gene 4609) | [4] | [5] | [6] | [7]

COS(=O)(=O)OC
inactive: [1] | [2] | [3] | MYC, MYC (gene 4609) | [4] | [5] | [6] | [7]

CCSC(=O)N(CC)C1CCCCC1
inactive: [1] | [2] | [3] | MYC, MYC (gene 4609) | [4] | [5] | [6] | [7]

c1cc2ccc3cccc4ccc(c1)c2c34
inactive: [1] | [2] | [3] | MYC, MYC (gene 4609) | [4] | [5] | [6] | [7]

CC1=C2C[C@H]3[C@@H](CC=C4C[C@@H](O)CC[C@@]43C)[C@@H]2CC[C@]12O[C@@H]1C[C@H](C)CN[C@H]1[C@H]2C
inactive: [1] | [2] | [3] | MYC, MYC (gene 4609) | [4] | [5] | [6] | [7]

O=C(O)C(F)(F)C(F)(F)C(F)(F)C(F)(F)C(F)(F)F
inactive: [1] | [2] | [3] | MYC, MYC (gene 4609) | [4] | [5] | [6] | [7]

c1ccc(-c2ccccc2)cc1
inactive: [1] | [2] | [3] | MYC, MYC (gene 4609) | [4] | [5] | [6] | [7]

CO/C=C(/C(=O)OC)c1ccccc1COc1cccc(C(F)(F)F)n1
active: [1] 9.42 µM | [2] 6.86 µM | [3] 12.6 µM | MYC, MYC (gene 4609) 9.71 µM | [4] 23.9 µM | [7] 5.3 µM
inactive: [6]

C[C@]12CCC(=O)C=C1CC[C@@H]1[C@@H]2CC[C@@]2(C)[C@H]1CC[C@]2(C)O
inactive: [1] | [3] | MYC, MYC (gene 4609) | [6]
active: [2] 45.8 µM | [4] 0.948 µM | [5] 2.07 µM | [7] 45.8 µM
